According to PubChem BioAssay (NCATS):
“And” between values parts separate entries of the source, which are not always exact repeats. Identical values can stand only once. Results filed as inconclusive are left out. The source made the active and inactive calls. Calls come from the whole dose curve; as a rule, active = well fitted activation curve with a large enough effect; inconclusive = small, poorly fitted or top-dose-only effect; inactive = flat fitted curve, though single readings scatter.

Assay: qHTS assay for environmental chemicals that activate the Aryl hydrocarbon Receptor (AhR) signaling pathway (AID 651777); note: nearly all actives have a fitted effect of over 15% in size; for activation: % of control where 0% means no effect
Details: 1A2-DRE human hepatoma cells, luciferase, 24 h; activation: hits give high values
How it was run: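 Human hepatoma 1A2-DRE cells stably carrying a DRE/CYP1A2 promoter–luciferase reporter, 1,200 cells/well, exposed to compound 24 hr at 37 C. Luciferase read by One-Glo luminescence after 30 min at room temperature; increased signal marks AhR activation.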
Potency is the fitted concentration of half-maximal effect.

Structure (SMILES) | activation | Potency
CCCCCCCCCCCCCC(=O)OC(C)C | -0.593% (inactive) | 
COc1cc([C@H]2Oc3cc([C@H]4Oc5cc(O)cc(O)c5C(=O)[C@@H]4O)ccc3O[C@@H]2CO)ccc1O | 0.406% (inactive) | 
CCCCCCCCOc1ccc(C(=O)c2ccccc2)c(O)c1 | -9.5% (inactive) | 
COc1ccc(C(Cl)=C(c2ccc(OC)cc2)c2ccc(OC)cc2)cc1 | -0.915% (inactive) | 
C#C[C@]1(O)CC[C@H]2[C@@H]3CCC4=Cc5oncc5C[C@]4(C)[C@H]3CC[C@@]21C | 0.604% (inactive) | 
C/C=C/c1ccc(O)c(OC)c1 | 3.77% (inactive) and 1.82% (inactive) | 
COc1ccc(C(=O)c2ccccc2)c(O)c1 | 8.63% (inactive) and 11.4% (inactive) | 
O=C(O)c1ccc(S(=O)(=O)N(Cl)Cl)cc1 | 0.0057% (inactive) | 
C=C[C@@]1(C)CC(=O)[C@]2(O)[C@@]3(C)[C@@H](O)CCC(C)(C)[C@@H]3[C@H](O)[C@H](OC(C)=O)[C@@]2(C)O1 |  | 17.8 µM (active)
CCOc1ccccc1C(N)=O | 0.471% (inactive) | 
Oc1c(Cl)cc(Cl)c(Cl)c1Cc1c(O)c(Cl)cc(Cl)c1Cl | 3.13% (inactive) and 3.58% (inactive) | 
CCCCCCCCCCCCCCCC(=O)O | 0.499% (inactive) | 
NCCNc1cccc2ccccc12 |  | 39.8 µM (active)
CCCN(CCC)S(=O)(=O)c1ccc(C(=O)O)cc1 | -1.19% (inactive) and -0.648% (inactive) | 
CC(C)(C)CC(C)(C)c1ccc(O)c(-n2nc3ccccc3n2)c1 | 5.11% (inactive) | 
CCCCCCCCCCCCCCCCO | 1.7% (inactive) | 
CCCCC(CC)COC(=O)c1ccc(N(C)C)cc1 (centres undefined) | 8.87% (inactive) and 0.16% (inactive) | 
C=C[C@H]1CN2CC[C@H]1C[C@@H]2[C@@H](O)c1ccnc2ccc(OC)cc12 | 4.17% (inactive) | 
Oc1ccc(Cl)cc1Cc1cc(Cl)ccc1O | -1.39% (inactive) and 3.39% (inactive) | 
CC1(C)OC[C@@H]2O[C@@]3(C(=O)O)OC(C)(C)O[C@H]3[C@@H]2O1 | 1.2% (inactive) | 
CCOc1ccc(NC(C)=O)cc1 | 1.23% (inactive) and 0.542% (inactive) | 
CCCCOC(=O)CC(CC(=O)OCCCC)(OC(C)=O)C(=O)OCCCC | 0.777% (inactive) | 
CCCCCCCC/C=C\CCCCCCCCN | -0.319% (inactive) | 
NC(=O)c1ccccc1O | 2.51% (inactive) | 
